Source: PubChem BioAssay (EPA / NIEHS)
Where “and” joins values, the source holds several entries; their conditions need not be identical. Equal values may be shown once. Calls of active or inactive are those of the source. Rule for the calls: active = hit-call score of the fitted dose curve at least 0.9, where 1 is the maximum; inactive = score below 0.9.

read-out: Interleukin 2 (IL2), IL2 (gene 3558); assay: BSK_BT_xIL2: BioMAP Diversity Plus: BT Assay for Interleukin 2 (IL2) Biomarker Activity (AID 2284245); conditions: primary human B cells with PBMC
Description: BSK_BT is a cell-based, multiplexed-readout assay that uses B cell and peripheral blood mononuclear cells, a human vascular primary cell co-culture, with measurements taken at 24 hours after chemical dosing in a microplate: 96-well plate.BSK_BT_xIL2 is an assay component measured in the BSK_BT assay. It measures secreted IL-2 related to regulation of gene expression using LumineX xMAP technology.Data from the assay component BSK_BT_xIL2 was analyzed at the endpoint, BSK_BT_xIL2, in the positive analysis fitting direction relative to DMSO as the negative control and baseline of activity. Using a type of cytokine quantitation reporter, gain or loss-of-signal activity can be used to understand protein changes. To generalize the intended target to other relatable targets, this assay endpoint is annotated to the 'cytokine' intended target family, where the subfamily is 'interleukins'.
The levels of cell surface (or secreted, indicated by the prefix "s") biomarker endpoints were measured by ELISA. Overt cytotoxicity to cells in confluent adherent cultures (all systems other than the BT system) was assessed by measuring total protein levels using sulforhodamine B (SRB) staining in parallel cultures at the time of biomarker measurements, indicated as SRB endpoints. For proliferation assays for adherent cell types, individual cell types are cultured at sub-confluence and relative cell numbers quantified by SRB staining at time points optimized for each system (48 h: 3C and CASM3C systems; 72 h: BT and HDF3CGF systems; 96 h: SAg system). SRB was performed by staining cells with 0.1% SRB after fixation with 10% TCA and reading wells at 560 nm.Viability and proliferation of PBMC (T cells) was quantified by Alamar Blue reduction for the SAg and BT systems. For PBMC viability (referred to as PBMC Cytotoxicity within the assay endpoint names), cells were plated (75,000/well in a 96-well plate) and then chemical samples added for 1 h before addition of activators, SEB and TSST-1 (20 ng/mL final concentration each). Cells were incubated for 90 h. Then, Alamar Blue (20 uL/well) (Invitrogen, Cat DAL1100) was added for 6 h, and the plates were read with a fluorescence microplate reader at 546/580 nm (excitation/emission). For PBMC proliferation, cells were plated and activated as above but incubated for only 16 h prior to addition of Alamar Blue. Plates were read after 6 h.

SMILES | outcome | AC50
Oc1cccc2ccccc12 | inactive | –
COC(=O)/C=C\C(=O)OC | – | 12.8 µM (active)
OC(C(F)(F)F)(C(F)(F)F)C(O)(C(F)(F)F)C(F)(F)F | – | 46 µM (active) and 48.1 µM (active)
CCCCCCCCCCC1CO1 (stereo not given) | inactive | –
CC(C)CC(=O)CC(C)CC(C)C (stereo not given) | inactive | –
CN(C)CCC(c1ccc(Cl)cc1)c1ccccn1 (stereo not given) | inactive | –
CC[N+](CC)(CC(=O)Nc1c(C)cccc1C)Cc1ccccc1 | inactive | –
CCCCCCCCCCCCCCCCCC[N+](C)(C)C | – | 1.81 µM (active)
Cc1cc(-n2nc3ccc(Cl)cc3n2)c(O)c(C(C)(C)C)c1 | inactive | –
CCCCCCC(O)CCCCCCCCCCC(=O)OC (stereo not given) | inactive | –
O=C(C(=O)c1ccccc1)c1ccccc1 | inactive | –
Sc1nc2ccccc2s1 | inactive | –
CN(C)c1ccc(C(c2ccccc2)c2ccc(N(C)C)cc2)cc1 | – | 34.3 µM (active)
CCCCCCCCCC/C=C/C1CC(=O)OC1=O (stereo not given) | inactive | –
Cc1cccnc1 | inactive | –
